# Test results: PubChem BioAssay (NCI)
# This is part of a sample that, as a whole, favours compounds with a hit. Of some 83,000 tested, about 20% had one in any assay.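 Treatment: one concentration, 48 hours, 96-well format. Scoring: percent growth, with anything below 10 considered active.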 Values without a mark were called inactive. Activity calls are given as the source filed them.
# How the values were obtained:
# Assay in all cases: NCI-60 one-dose screen, 48 h (100 = growth as untreated, 0 = no growth, -100 = all killed)
# DU-145 prostate = conditions: 10 µM unless noted
# K-562 leukemia = conditions: 10 µM unless noted
# MALME-3M melanoma = conditions: 10 µM unless noted
# MDA-MB-231 breast = conditions: 10 µM unless noted
# RXF 393 renal = conditions: 10 µM unless noted
# SF-268 CNS = conditions: 10 µM unless noted
# SF-295 CNS = conditions: 10 µM unless noted
# SF-539 CNS = conditions: 10 µM unless noted
# UACC-257 melanoma = conditions: 10 µM unless noted
# HCT-15 colon = conditions: 10 µM unless noted
# HT29 colon = conditions: 10 µM unless noted
# SNB-75 CNS = conditions: 10 µM
# SNB-19 CNS = conditions: 10 µM unless noted
# U251 CNS = conditions: 10 µM unless noted
# PC-3 prostate = conditions: 10 µM unless noted
# SK-MEL-5 melanoma = conditions: 10 µM unless noted
# UACC-62 melanoma = conditions: 10 µM unless noted
# LOX IMVI melanoma = conditions: 10 µM unless noted
# SK-MEL-28 melanoma = conditions: 10 µM unless noted
# M14 melanoma = conditions: 10 µM unless noted
SMILES,growth (DU-145 prostate),growth (K-562 leukemia),growth (MALME-3M melanoma),growth (MDA-MB-231 breast),growth (RXF 393 renal),growth (SF-268 CNS),growth (SF-295 CNS),growth (SF-539 CNS),growth (UACC-257 melanoma),growth (HCT-15 colon),growth (HT29 colon),growth (SNB-75 CNS),growth (SNB-19 CNS),growth (U251 CNS),growth (PC-3 prostate),growth (SK-MEL-5 melanoma),growth (UACC-62 melanoma),growth (LOX IMVI melanoma),growth (SK-MEL-28 melanoma),growth (M14 melanoma)
COC1=C(OC)C(=O)C(CCCCCCCCCC[P+](c2ccccc2)(c2ccccc2)c2ccccc2)=C(C)C1=O,6.01% (active),-48.9% (active),-86.3% (active),-39.6% (active),-56.7% (active),-61.6% (active),-52.6% (active),-25.1% (active),-61.2% (active),-3.39% (active),-10.6% (active),-44.5% (active),-53.1% (active),-27.2% (active),-12.7% (active),-100% (active),-93% (active),-89.6% (active),-86.1% (active),–
CC(C)OC(=O)N1CCOCC1,104%,123%,94.7%,90.8%,116%,99.7%,113%,–,97.1%,101%,–,86%,98.5%,101%,86.9%,106%,98.6%,102%,101%,103%
Cn1ccc(=O)c(S(N)(=O)=O)c1,119%,93.4%,95.5%,101%,85.8%,100%,102%,103%,109%,109%,107%,79.2%,95.5%,90.7%,101%,112%,95.8%,91.9%,116%,–
